The source of these data is PubChem BioAssay (NCATS).

Experiment [1] is described as follows: qHTS of pediatric cancer cell lines to identify multiple opportunities for drug repurposing: Confirmatory screen for U-2 OS cells (AID 1347122). Also: nearly all actives have a fitted effect of over 65% in size. Also: potency is read from the fitted curve at half-maximal effect. In outline:
(§1)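 Viability after 48 h compound treatment at 37C, 500-1,000 cells/well, read as ATP luminescence with CellTiter-Glo. Primary screens used 11-point (MIPE, 0.78 nM-46 µM) or 8-point (NPC, 0.59 nM-46 µM) final concentrations; follow-up screens used 11-point dilutions.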
Background: In qHTS, concentration-response curves come from the screen itself.

Experiment [2] is described as follows: qHTS of pediatric cancer cell lines to identify multiple opportunities for drug repurposing: Confirmatory screen for Rh41 cells (AID 1347123).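 Also: potency is read from the fitted curve at half-maximal effect; 48 h compound exposure; nearly all actives have a fitted effect of over 60% in size.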 In short, it runs like this: as §1
Experiment [3] is described as follows: qHTS of pediatric cancer cell lines to identify multiple opportunities for drug repurposing: Confirmatory screen for RD cells (AID 1347124).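 Also: cells exposed to compound for 48 h before viability readout; nearly all actives have a fitted effect of over 65% in size.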 Also: potency is read from the fitted curve at half-maximal effect. In outline: as §1
The nature of experiment [4]: qHTS of pediatric cancer cell lines to identify multiple opportunities for drug repurposing: Confirmatory screen for Rh18 cells (AID 1347125). Also: potency is read from the fitted curve at half-maximal effect; nearly all actives have a fitted effect of over 55% in size. In short, it runs like this:
as §1

A short description of experiment [5]: qHTS of pediatric cancer cell lines to identify multiple opportunities for drug repurposing: Confirmatory screen for Rh30 cells (AID 1347126). Also: nearly all actives have a fitted effect of over 55% in size. Also: potency is read from the fitted curve at half-maximal effect. In short, it runs like this:
as §1

Experiment [6] in a line: qHTS of pediatric cancer cell lines to identify multiple opportunities for drug repurposing: Confirmatory screen for Saos-2 cells (AID 1347127). Also: potency is read from the fitted curve at half-maximal effect; nearly all actives have a fitted effect of over 60% in size. In short, it runs like this:
as §1

Experiment [7] has as its system Zika virus NS2B-NS3 protease. The experiment is described as follows: Primary screen GU AMC qHTS for Zika virus inhibitors (AID 1347154).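 Also: 0% = no-inhibitor control and -100% = no-enzyme control; nearly all actives have a fitted effect of over 70% in size.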 In outline: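 Unlinked Zika NS2B hydrophilic domain–NS3 protease complex at 25 nM in 10 mM Tris-HCl pH 8.0, 0.01% Tween 20, with an AMC peptide substrate. Fluorescence change (340/450 nm) over 15 min at room temperature, normalized to controls, fitted to 4-parameter Hill.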

Experiment [8] is described as follows: qHTS of pediatric cancer cell lines to identify multiple opportunities for drug repurposing: Confirmatory screen for OHS-50 cells (AID 1347128).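 Also: potency is read from the fitted curve at half-maximal effect; compound exposure lasted 48 h at 37 degrees C; nearly all actives have a fitted effect of over 55% in size.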 In outline:
as §1

Experiment [9] is described as follows: qHTS of pediatric cancer cell lines to identify multiple opportunities for drug repurposing: Confirmatory screen for SK-N-SH cells (AID 1347129).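 Also: potency is read from the fitted curve at half-maximal effect; cells exposed to compound for 48 h before viability read; nearly all actives have a fitted effect of over 60% in size.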 In outline:
as §1

Experiment [10] has as its system Zika virus NS2B-NS3 protease (unlinked complex). The experiment is described as follows: Primary screen GU Rhodamine qHTS for Zika virus inhibitors: Unlinked NS2B-NS3 protease assay (AID 1347159). Also: % is scaled to controls: 0 for no effect and ±100 for the full control effect; nearly all actives have a fitted effect of over 60% in size. In outline:
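Buffer 10 mM Tris-HCl pH 8.0, 0.01% Tween 20. Unlinked protease 25 nM; compound preincubation 15 min, RT, protected from light. Substrate Rhod110, 1.5 microM; ~15% conversion in 15 min.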

Experiment [11] has as its system Zika virus NS2B-NS3 protease (linked construct). Kind of experiment: Primary screen NINDS Rhodamine qHTS for Zika virus inhibitors (AID 1347160). Also: nearly all actives have a fitted effect of over 55% in size. As to activity change, negative = inhibition: % is scaled to controls: 0 for no effect and ±100 for the full control effect. In short, it runs like this: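 Aprotinin served as in-plate control. Conditions: 25 nM linked NS2B-NS3, pH 8.0 Tris buffer, titrated compounds, 15 min preincubation and 15 min reaction with 1.5 microM Rhod110 substrate at room temperature.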

Records with an inconclusive call do not appear. A number with no mark means an inactive call. Active and inactive are the calls of the source. Calls follow the shape of the dose curve; as a rule, active = well fitted curve in the direction sought with a large enough effect; inconclusive = small, poorly fitted or top-dose-only effect, or another doubt; inactive = no such curve, though single readings can be large; an effect the other way counts as inactive or inconclusive.

For the molecule `C[C@H](NCc1ccc2c(c1)nc(NC(=O)c1ccc(-c3cn[nH]c3)s1)n2CCc1ccccc1)C(C)(C)C`, the Potency in [1] is 1.17 µM (active); in experiment [2] it was 0.928 µM (active); in [3], 1.17 µM (active); in experiment [4] it was 3.29 µM (active); in experiment [5], 4.14 µM (active); in [6] it was 1.47 µM (active). In addition, the Potency result in experiment [7] was “inactive”.

In the case of `CC[C@@]1([C@@H]2O[C@@H]([C@H]3O[C@@](O)(CO)[C@H](C)C[C@H]3C)C[C@H]2C)CC[C@H]([C@]2(C)CC[C@]3(C[C@H](O)[C@@H](C)[C@@H]([C@@H](C)[C@@H](OC)[C@H](C)C(=O)O)O3)O2)O1`, the Potency was 2.57 µM (active) in experiment [1]; 0.91 µM (active) in experiment [2]; 2.29 µM (active) in experiment [3]; 0.723 µM (active) in experiment [6]; 0.456 µM (active) in experiment [8]; 0.645 µM (active) in experiment [9]. Besides, the Potency entry in [7] was “inactive”.

As for `COC[C@H](NC(=O)c1cnc(C)s1)C(=O)N[C@@H](COC)C(=O)N[C@@H](Cc1ccccc1)C(=O)[C@@]1(C)CO1`, the Potency in experiment [1] is 0.329 µM (active); in experiment [2], 0.0465 µM (active); in experiment [3], 0.0827 µM (active); in [4] it was 0.208 µM (active); in [5], 0.737 µM (active). The Potency entry in [7] is “inactive”.

Regarding `CC(C)(O)Cn1c(NC(=O)c2ccc(-c3cn[nH]c3)s2)nc2cc(CN3CCOCC3)ccc21`, the Potency in experiment [1] was 1.17 µM (active); in experiment [2] it was 0.585 µM (active); in experiment [3], 0.827 µM (active); in experiment [4], 1.31 µM (active); in [5] it was 0.657 µM (active); in [6] it was 0.585 µM (active). Moreover, in [9], the Potency is 1.32 µM (active).

As to `Cc1cc(Nc2ncc3c(n2)N(C)C(=O)N(c2cc(NC(=O)c4cccc(C(F)(F)F)c4)ccc2C)C3)n(C)n1`, the Potency was 0.369 µM (active) in experiment [1]; 0.208 µM (active) in experiment [2]; 0.657 µM (active) in experiment [3]; 0.737 µM (active) in experiment [4]; 0.585 µM (active) in experiment [6]. Besides, the Potency result in experiment [5] and in experiment [7] was “inactive” in each case.

For `C[C@@]12C(=O)OC(=O)[C@@]1(C)C1CCC2O1`, the Potency is 1.85 µM (active) in [1]; 1.85 µM (active) in [2]; 4.14 µM (active) in [3]; 2.93 µM (active) in [4]; 3.29 µM (active) in experiment [5]; 2.61 µM (active) in experiment [6]. Moreover, the Potency in [8] was 4.65 µM (active). Moreover, the Potency entry in [7] was “inactive”.

As for `COc1cccc2c1C(=O)c1c(O)c3c(c(O)c1C2=O)C[C@@](O)(C(=O)CO)C[C@H]3O[C@H]1C[C@H](N)[C@H](O)[C@H](C)O1`, the Potency in experiment [1] is 13.1 µM (active); in experiment [2] it was 0.928 µM (active); in [3], 5.22 µM (active); in experiment [4], 1.47 µM (active). For the same molecule, the Potency entry in experiment [7] is “inactive”.

As for `FC(F)c1nc2ccccc2n1-c1nc(N2CCOCC2)nc(N2CCOCC2)n1`, the Potency is 4.65 µM (active) in [1]; 2.93 µM (active) in experiment [2]; 8.27 µM (active) in experiment [3]; 1.85 µM (active) in experiment [4]; 1.65 µM (active) in experiment [5]; 0.827 µM (active) in experiment [6]. The Potency entry in [7], in [10] and in experiment [11] was “inactive” each time.

Turning to `CC(=O)O[C@H]1C[C@@H]2CC[C@H]3[C@H]4C[C@H]([N+]5(C)CCCCC5)[C@@H](OC(C)=O)[C@@]4(C)CC[C@@H]3[C@@]2(C)C[C@H]1N1CCCCC1`, the Potency entry in [1], in experiment [3] and in experiment [7] was “inactive” each time. Besides, the Potency in experiment [2] is 7.37 µM (active); in [4], 10.4 µM (active); in [9] it was 20.9 µM (active).

For the molecule `CC(C=CC1=C(C)CCCC1(C)C)=CC=CC(C)=CC(=O)Nc1ccc(O)cc1`, the Potency is 12 µM (active) in experiment [1]; 5.37 µM (active) in experiment [2]; 42.7 µM (active) in experiment [4]; 38 µM (active) in experiment [6]; 38.2 µM (active) in experiment [9].

On to `CCC(C=C[C@@H]1OC(=O)C=C[C@H]1C)=C[C@H](C)CC=CC(C)=C[C@@H](C)C(=O)[C@@H](C)[C@H](O)[C@@H](C)CC(C)=CC(=O)O`, for which the Potency is 0.0091 µM (active) in experiment [1], 0.0128 µM (active) in experiment [2], 0.0128 µM (active) in experiment [3] and 0.0091 µM (active) in [4]. In addition, in experiment [7], the activity change, negative = inhibition is 23.8% [at 2.16 µM].

Consider `Cn1cc(CNCC2CCN(c3ncc(C(=O)NO)cn3)CC2)c2ccccc21`, for which the Potency in experiment [1] was 0.208 µM (active); in experiment [2] it was 0.0329 µM (active); in [3], 0.329 µM (active); in experiment [4], 0.131 µM (active); in experiment [6], 0.208 µM (active); in experiment [8], 0.131 µM (active). In addition, the Potency entry in experiment [7] was “inactive”.

With `Oc1cc(-c2nc(-c3ccccc3)[nH]c2-c2ccncc2)ccc1Cl`, the Potency in [1] was 18.5 µM (active); in experiment [2] it was 16.5 µM (active); in experiment [3], 16.5 µM (active); in experiment [4] it was 18.5 µM (active); in experiment [5], 1.31 µM (active); in experiment [6], 2.61 µM (active). For the same molecule, the Potency entry in experiment [7] and in experiment [11] was “inactive” throughout.

As for `CC(C)C[C@H](NC(=O)[C@@H](NC(=O)c1cccc(-c2ccccc2)n1)[C@@H](C)O)B(O)O`, the Potency in experiment [1] is 0.0369 µM (active); in experiment [2] it was 0.0737 µM (active); in experiment [3], 0.0522 µM (active); in experiment [4], 0.0827 µM (active); in experiment [5], 3.29 µM (active); in [6], 0.414 µM (active). The Potency in experiment [9] is 0.059 µM (active). Moreover, the Potency result in experiment [7], in [10] and in experiment [11] was “inactive” throughout.

`CN(C)c1ccc(C(=O)NCCCCCCC(=O)NO)cc1`: the Potency is 1.47 µM (active) in experiment [1]; 1.17 µM (active) in experiment [2]; 2.33 µM (active) in experiment [3]; 1.47 µM (active) in [4]; 2.93 µM (active) in experiment [6]. For the same molecule, the Potency result in experiment [7] was “inactive”.

Take `Cc1nc(NC(=O)N2CCC[C@@H]2C(N)=O)sc1-c1ccnc(C(C)(C)C(F)(F)F)c1`: the Potency in experiment [1] is 14.7 µM (active); in [2] it was 2.61 µM (active); in experiment [4], 2.93 µM (active); in experiment [6], 5.85 µM (active). Besides, the Potency entry in experiment [7] is “inactive”.

With `COC1=C2C[C@@H](C)C[C@H](OC)[C@@H](O)[C@@H](C)C=C(C)[C@H](OC(N)=O)[C@@H](OC)C=CC=C(C)C(=O)NC(=CC1=O)C2=O`, the Potency was 1.04 µM (active) in experiment [1]; 2.33 µM (active) in experiment [2]; 0.928 µM (active) in [3]; 2.08 µM (active) in experiment [4]; 0.928 µM (active) in [6]; 4.65 µM (active) in [8]. The Potency entry in experiment [7] is “inactive”.
